Hits are enriched below; roughly 12% of the tested compounds scored in any of these assays.
BAZ2B block: blocks human BAZ2B | Potency, µM (doses to about 114 µM), inactives show at the highest dose activity change, negative = inhibition, usual class: inhibitors | Q9UIF8 | AlphaScreen BAZ2B-H3K14Ac peptide displacement | AID 504333 | 360,000 compounds, 4.4% hits; note: potency is the fitted concentration of half-maximal effect; % is set by controls: 0 for no effect and ±100 for the full control effect; nearly all actives have a fitted effect of over 60% in size
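Complex of BAZ2B and biotin-H3K14Ac (50 nM apiece) forms over 30 min at RT, then faces library compounds up to 110 uM for another 30 min; AlphaScreen beads added, 20 min dark incubation, luminescence read.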
G9a inh-1: G9a (human) methyltransferase inhibition; Q96KQ7; G9a H3K9 monomethylation, AlphaScreen, 2 h; Potency, µM (highest dose often 102 µM), for inactives: at the top dose activity, negative = inhibition, usual class: inhibitors; 350,000 compounds, 8.8% hits; AID 504332; note: potency is the fitted concentration of half-maximal effect; % is set by controls: 0 for no effect and ±100 for the full control effect; nearly all actives have a fitted effect of over 75% in size
Target sequence (Q96KQ7 913-1193 limits assumed): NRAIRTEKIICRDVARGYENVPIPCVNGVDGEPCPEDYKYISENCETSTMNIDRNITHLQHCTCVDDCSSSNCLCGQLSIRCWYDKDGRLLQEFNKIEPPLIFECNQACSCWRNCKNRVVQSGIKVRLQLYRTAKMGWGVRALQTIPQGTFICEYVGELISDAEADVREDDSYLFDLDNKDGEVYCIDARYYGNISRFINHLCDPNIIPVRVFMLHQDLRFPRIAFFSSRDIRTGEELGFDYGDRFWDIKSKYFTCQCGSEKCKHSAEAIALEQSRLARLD
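G9a (20 nM) was preincubated 15 min with compound, then reacted 2 h at room temperature with 500 nM biotin-H3K9 peptide and 20 µM SAM. Monomethyl-H3K9 detected by AlphaScreen using anti-H3K9me1 antibody.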
HP1b binding inh: inhibitors of HP1-beta chromodomain binding to methylated histone tails. P83916. AlphaScreen HP1-beta / biotin-H3K9me3 peptide binding. Potency, µM (highest dose often 114 µM), inactives show at the top dose activity change, negative = inhibition, usual class: inhibitors. 390,000 compounds, 0.56% hits. AID 540317; note: potency is the fitted concentration of half-maximal effect; nearly all actives have a fitted effect of over 70% in size
Target sequence (P83916 whole entry, looked up): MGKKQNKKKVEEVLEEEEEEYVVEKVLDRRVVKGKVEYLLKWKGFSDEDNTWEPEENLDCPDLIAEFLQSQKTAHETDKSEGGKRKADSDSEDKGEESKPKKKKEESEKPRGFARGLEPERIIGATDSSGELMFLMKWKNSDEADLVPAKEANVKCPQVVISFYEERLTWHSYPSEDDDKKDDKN
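AlphaScreen: HP1-beta (50 nM) preformed 30 min with biotin-H3(1-18)K9me3 peptide (50 nM) in PBS pH 7.4, 0.01% Tween-20. Compound added for 30 min at RT, then streptavidin donor/nickel chelate acceptor beads (10 ug/mL) for 30 min.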
PLK1 PBD block: blocks phosphopeptide binding to human PLK1 polo-box domain; 360,000 compounds, 2.8% hits; P53350; Plk1 PBD binding of FITC phosphopeptide, fluorescence polarization; Potency, µM, inactives show max response, negative = inhibition, most hits filed as inhibitors; note: potency is the fitted concentration of half-maximal effect; series mostly up to about 57 µM; % is set by controls: 0 for no effect and ±100 for the full control effect; nearly all actives have a fitted effect of over 65% in size
Sfp PPTase inh: inhibitors of Bacillus subtilis Sfp phosphopantetheinyl transferase; Biochemical Sfp PPTase activity, qHTS; Potency, µM, for the others: largest response in the series, negative = inhibition, actives largely listed as inhibitors; 310,000 compounds, 3.5% hits;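 note: the enzyme is Sfp with the accession as filed and its product quenches rhodamine fluorescence; potency is the fitted concentration of half-maximal effect; 0% = enzyme reaction without inhibitor and -100% = no enzyme wells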
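Fluorescence-quenching assay with 15 nM Sfp, 5 uM rhodamine-CoA and 12.5 uM BHQ-2-labelled ybbR peptide in pH 7.6 Hepes/MgCl2 buffer. Enzyme was pre-incubated with compound for 15 min at room temperature. Rate was taken from the 30-min fluorescence change (525/598 nm).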
JMJD2A Tudor inh: inhibitors of human JMJD2A Tudor domain. O75164. AlphaScreen JMJD2A-Tudor / H3K4me3 peptide binding. Potency, µM (highest dose often 114 µM), inactives show top-dose activity change, negative = inhibition, actives largely listed as inhibitors. 390,000 compounds, 4.4% hits. AID 504339; note: potency is the fitted concentration of half-maximal effect; % is set by controls: 0 for no effect and ±100 for the full control effect; nearly all actives have a fitted effect of over 50% in size
JMJD2E confirm: JMJD2E (human) demethylase inhibition, confirmation | shares compounds with JMJD2A Tudor inh | Recombinant JMJD2E, FDH-coupled NADH fluorescence (FDH is formaldehyde dehydrogenase) | Potency, µM (series often up to 56.8 µM), without a hit: at the highest dose activity change, negative = inhibition, actives largely listed as inhibitors | 140 compounds, 93% hits
FDH inh: FDH (Pseudomonas putida) inhibition counter-screen; shares compounds with JMJD2A Tudor inh; FDH enzyme assay, NADH fluorescence kinetic; Potency, µM (series often up to 56.7 µM), without a hit: top-dose activity, negative = inhibition, most hits filed as inhibitors; 140 compounds, 10% hits
G9a inh-2: confirmation of human histone methyltransferase G9a inhibitors. 370 compounds, 89% hits. G9a H3K9 monomethylation, AlphaScreen, 2 h. shares compounds with JMJD2A Tudor inh. AID 588344. Potency, µM, hits mostly inhibitors; note: potency is the fitted concentration of half-maximal effect; nearly all actives have a fitted effect of over 65% in size
* marks the source's active call; other numbers are inactive results; ? = inconclusive; · = no result given; ! = not active in a repeat; [ ] = remark or other dose. Calls come from the whole dose curve; as a rule, active = well fitted curve in the direction sought with a large enough effect; inconclusive = small, poorly fitted or top-dose-only effect, or another doubt; inactive = no such curve, though single readings can be large; an effect the other way counts as inactive or inconclusive.

SMILES	BAZ2B block	G9a inh-1	HP1b binding inh	PLK1 PBD block	Sfp PPTase inh	JMJD2A Tudor inh	G9a inh-2	others
Oc1ccc(CN2CCCc3ccccc32)c2cccnc12	35µM*	1.6µM*	?	?	-4%	?	·	JMJD2E confirm=1.3µM*;FDH inh=-27%
CCN(c1ccc(NC(=O)COC(=O)c2ccc(S(=O)(=O)N3CCCC3)cc2)cc1)C(C)C	3%	?	16%	-3%	-6%	-12%	2.2*
COC(=O)c1c(-c2cccs2)csc1NC(=O)COc1ccccc1	?	1.8µM*	-8%	·	·	-28%	4.1*
CC(NS(=O)(=O)c1ccc(Cl)cc1)C(=O)OCC(=O)Nc1ccc(N(C)C)cc1 (stereo unspecified)	?	2.5µM*	-34%	-5%	·	?	4*
CCCCC(=O)N1C/C=C\C(c2ccc(OC)cc2)N(Cc2ccc(F)cc2)C(=O)C1Cc1ccccc1 (stereo unspecified)	·	·	34%	·	-2%	-17%	·
O=C(COc1ccccc1)Nc1nnc(S(=O)(=O)Nc2ccccc2)s1	1.4µM*!	?	46%	-3%	19%	?	?
COc1ccc(-c2nn3c(-c4cc(C)[nH]n4)nnc3s2)cc1	·	·	22%[57 µM]	·	·	-2%[57.1 µM]	·
COc1ccc(C(c2c(C)n(C)n(-c3ccccc3)c2=O)c2c(C)n(C)n(-c3ccccc3)c2=O)cc1	-5%	29%	42%	0%	12%	-1%	·
CCN(CC)c1ccc(NC(=O)CN2CCN(S(=O)(=O)c3cc(Cl)ccc3OC)CC2)cc1	50µM*!	8.9µM*	?	-5%	-5%	40µM*	4*
O=C(OCc1ccccc1Cl)c1ccc(-c2nnn(Cc3ccccc3)n2)cc1	-2%	-3%[59 µM]	36%	·	·	-2%	·
COc1ccc(C(=O)Nc2nnc(SCc3cc(=O)c4cc(C)cc(C)c4[nH]3)s2)cc1	-2%	-25%[59 µM]	17%[57 µM]	·	·	-15%	·
Fc1cccc(Cl)c1CNc1ccc(N2CCCC2)cc1	13µM*	1.8µM*	25µM*	21µM*	?	20µM*	5.6*
CC(C)c1ccc(S(=O)(=O)N2CCN(CCC(=O)Nc3ccc(N(C)C)cc3)CC2)cc1	22µM*	1µM*	?	1%	5%	35µM*	2*
Cc1ccc(OCC(=O)Nc2cccc(-c3nc4ccccc4s3)c2)cc1	1%	2.5µM*	-14%	·	·	-12%	11*
CC1(C)O[C@@H]2C[C@H]3[C@H]4C[C@H](F)C5=CC(=O)C=C[C@@]5(C)[C@@H]4[C@H](O)C[C@]3(C)[C@]2(C(=O)CO)O1	·	17%[21.5 µM]	·	·	-7%	·	·
CCn1c2ccccc2c2cc(NC(=O)N3CCOCC3)ccc21	?	?	-11%	-1%	-3%	-18%	10*
O=C(CSc1cccc[n+]1[O-])Nc1ccccc1Oc1ccccc1	-21%	2µM*	?	30µM*	40µM*	50µM*	2*
CC(=O)c1sc2nsc(SCCN3CCOCC3)c2c1N	-36%	0.79µM*	79µM*	30µM*	8.9µM*	6.3µM*	2.5*
CCOc1ccc(NC(=O)CN2CCN(CC(=O)c3ccc(OC)c(OC)c3)CC2)cc1	8%	2.5µM*	0%	19µM*	8%	?	45*
CC(=O)c1cc(-c2ccccc2)n(CC(=O)NCc2ccccc2C)c1C	-1%	-8%[59 µM]	29%	·	·	0%	·
CCOc1ccc(S(=O)(=O)Nc2nc3ccccc3nc2N2CCN(C)CC2)cc1	-28%	?	30%	-1%	9%	-12%	?
Cc1ccc(N=C2C(=O)Nc3ccccc32)cc1	-15%	11%	17%	-9%	-1%	-14%	·
CCC(Sc1nnnn1C)C(=O)Nc1ccc(C(C)=O)cc1 (stereo unspecified)	?	?	7%	-16%	8%	-3%	11*
S=c1[nH]nc(CCc2ccccc2)n1-c1ccc(Cl)cc1	-27%	?	-19%	?	?	?	·
Cc1ccc(-c2nn3c(C)nnc3s2)cc1NC(=O)c1ccc(-c2cccc(Cl)c2)o1	-8%	?	55%	?	22µM*	?	?
SMILES	BAZ2B block	G9a inh-1	HP1b binding inh	PLK1 PBD block	Sfp PPTase inh	JMJD2A Tudor inh	G9a inh-2	others
CC(=O)c1ccc(N2CCN(C(=O)C(=O)c3cn(CC(=O)N4CCCCCC4)c4ccccc34)CC2)cc1	-21%	·	-2%	-15%	-10%	-26%	·
Cc1ccnc(Nc2nc(-c3ccc(O)cc3)cs2)c1	?	?	-14%	-12%	4%	?	·
Cc1cc(C)c(C)c(OCCCCN2CCCCC2)c1	18%	·	53%	-12%	5%	-21%	·
CCCCNC(=O)CCCn1c(=O)c2ccccc2n(CC(=O)Nc2ccccc2OCC)c1=O	5%	8%[59 µM]	8%	·	·	-12%	·
CN(C)c1cccc(C(=O)Nc2cccc(F)c2)c1	?	?	14%	-9%	-14%	-35%	7.1*
COc1ccc(Br)cc1CNc1ccc(N2CCOCC2)cc1	28µM*	?	?	-14%	-19%	40µM*	3.2*
CCCCCNC(=O)C(c1ccc(C(F)(F)F)cc1)n1c(=O)c(-c2ccco2)nc2ccccc21 (stereo unspecified)	·	·	·	-9%	·	·	·
COCC(C)n1c(C)cc(C(=O)CSc2ccc(NC(C)=O)cc2)c1C (stereo unspecified)	-30%	2%[12.7 µM]	?	?	-3%	3%	·
Cc1c(C(=O)Nc2ccc3c(c2)OCO3)sc2ncn(CC(=O)N3CC(C)CC(C)C3)c(=O)c12 (stereo unspecified)	6%	-15%	33%	-1%	-1%	-7%	·
C=CCn1c(SCC)nc2ccccc2c1=O	·	·	32%[57 µM]	·	·	-2%[57.1 µM]	·
CC(C)(C)C1CCc2c(sc(NC(=O)c3ccncc3)c2C(=O)Nc2ccccc2Cl)C1 (stereo unspecified)	-28%	2.2µM*	26%	·	·	?	?
CC(=O)OC1=CN(Cc2ccccc2)S(=O)(=O)c2ccccc21	3%	6%[59 µM]	20%	·	·	-11%	·
Cc1oc(-c2ccccc2)cc1C(=O)Nc1ccc(N(C)C)cc1	20µM*	2.2µM*	?	-1%	-14%	50µM*	1.8*
